Data from PubChem BioAssay (NCI).
About 83,000 compounds went through this panel and 20% of them were active in at least one assay; those are over-represented in the sample as a whole.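 Note: values are percent growth. 100 is the growth of untreated cells, values between 100 and 0 indicate rising inhibition; between -100 and 0 indicates cell death.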 A number with no mark means an inactive call. Activity calls are given as the source filed them. How the source made its calls: active means growth percent below 10; inactive means the rest.

Tests used:
Assay in all cases: NCI-60 one-dose screen, 48 h (100 = growth as untreated, 0 = no growth, -100 = all killed)
HT29 colon = settings: 10 µM unless noted
SNB-75 CNS = settings: 10 µM unless noted
SNB-19 CNS = settings: 10 µM unless noted
U251 CNS = settings: 10 µM unless noted
PC-3 prostate = settings: 10 µM unless noted
SK-MEL-5 melanoma = settings: 10 µM unless noted
UACC-62 melanoma = settings: 10 µM unless noted
LOX IMVI melanoma = settings: 10 µM unless noted
SK-MEL-28 melanoma = settings: 10 µM
SK-MEL-2 melanoma = settings: 10 µM unless noted

Compound	growth (HT29 colon)	growth (SNB-75 CNS)	growth (SNB-19 CNS)	growth (U251 CNS)	growth (PC-3 prostate)	growth (SK-MEL-5 melanoma)	growth (UACC-62 melanoma)	growth (LOX IMVI melanoma)	growth (SK-MEL-28 melanoma)	growth (SK-MEL-2 melanoma)
COc1cc(OC)cc(N2C(=O)N(Cc3ccc(C(C)(C)C)cc3)c3ccccc3S2(=O)=O)c1	93.7%	73.9%	94.7%	95.9%	84.4%	85.8%	90.6%	85.1%	91.9%	88.5%
COc1cc2nc(-c3cccc4cccnc34)nc(NC3CCN(Cc4ccccc4)CC3)c2cc1OC	-87.2% (active)	-87.8% (active)	-78.2% (active)	-78.4% (active)	-84.4% (active)	-96.8% (active)	-82.3% (active)	-82.3% (active)	-76.9% (active)	-77.8% (active)
COc1ccc(-c2nsc3c2NC(=O)CC3c2ccc3c(c2)OCCO3)cc1 (stereo not given)	-0.622% (active)	35.1%	56.8%	24.3%	23.6%	27%	32.2%	44.3%	43.1%	57.5%
CCN1C(=O)N(CC)C2Nn3c(s/c(=C\c4ccccc4F)c3=O)=NC21 (stereo not given)	17.4%	55.1%	45.5%	26.1%	39.6%	33.9%	36.7%	44.3%	54.2%	52.8%
Cc1c(C(=O)OCCO)cc(-c2ccc(Cl)cc2)n1-c1ccc(Cl)cc1Cl	74.6%	82.3%	90.6%	77.7%	70.4%	67.1%	54.5%	65.1%	70.8%	95.9%
O=C1/C(=C/c2ccc(O)cc2)COc2ccc(O)cc21	98.3%	96.4%	99.9%	80%	94.3%	102%	92.8%	70.1%	105%	114%
COc1ccc2occ(C3=C(c4c[nH]c5ccccc45)C(=O)NC3=O)c2c1	17.2%	16.6%	51.1%	43.6%	62.7%	47.4%	37.9%	44.9%	58.6%	43.7%
CCOC(=O)c1cnc2c(C)cccc2c1Nc1ccc(C(C)=O)cc1	-67.4% (active)	32.4%	40.6%	-81.3% (active)	12.4%	-91.8% (active)	12.3%	-88.5% (active)	-93% (active)	-76.2% (active)
O=C1c2cc(Cl)ccc2Oc2cc([N+](=O)[O-])ccc2N1c1ccc(F)cc1F	79%	69.8%	91.9%	86.6%	89.4%	68.7%	81.2%	95.4%	114%	80.3%
O=C1NC(=O)C(=Cc2cn(Cc3cn(Cc4ccc(Cl)cc4Cl)nn3)c3ccccc23)C(=O)N1	111%	75.4%	88.5%	91%	89.6%	69.5%	67.6%	80.1%	107%	79.3%
